UBC13 inh: inhibitors of human UBC13 polyubiquitin chain formation. inhibition, % at 20 µM. AID 485273. P61088. TR-FRET. 330,000 tested, 0.47% active; in the data active = inhibition above about 45%, passing the limit was not always enough
Rce1 inh: blocks yeast Ras-converting enzyme. Q03530. yeast membranes, quenched prenylated peptide cleavage fluorescence. calls only. 290,000 tested, 0.27% active;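 active = fall in fluorescence gain of 50% or more versus controls, with final raw signal at or below 3038400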;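 also: plate controls were neutral control wells for no effect and wells lacking membranes for full effect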
MEKK2 WT-MEK5: raises or lowers MEK5 binding to wildtype human MEKK2 PB1 domain | bead flow cytometry, Alexa488-MEK5 binding to MEKK2 WT; actives lie on both sides | binding response (% of control), % at 10 µM | Q9Y2U5 | 290,000 tested, 1.1% active | AID 1531; in the data active = binding response below about 67% or above about 130%
MEKK3 PB1 HTS: modulators (inhibitors or enhancers) of MEK5 binding to human MEKK3 PB1 domain; bead-based flow cytometry, Alexa488-MEK5 binding to MEKK3; actives lie on both sides; 0 = blocked by unlabeled MEK5, 100 = vehicle; binding response (% of control), % at 10 µM; 290,000 tested, 1.4% active; AID 1529;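 active = binding response more than 3 SD above or below the average of its plate-row segment, actives on both sides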;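 also: Alexa488 bead fluorescence after subtracting the streptavidin-only scavenger bead signal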
Target sequence (Q99759 whole entry, looked up, the tested form may be a part): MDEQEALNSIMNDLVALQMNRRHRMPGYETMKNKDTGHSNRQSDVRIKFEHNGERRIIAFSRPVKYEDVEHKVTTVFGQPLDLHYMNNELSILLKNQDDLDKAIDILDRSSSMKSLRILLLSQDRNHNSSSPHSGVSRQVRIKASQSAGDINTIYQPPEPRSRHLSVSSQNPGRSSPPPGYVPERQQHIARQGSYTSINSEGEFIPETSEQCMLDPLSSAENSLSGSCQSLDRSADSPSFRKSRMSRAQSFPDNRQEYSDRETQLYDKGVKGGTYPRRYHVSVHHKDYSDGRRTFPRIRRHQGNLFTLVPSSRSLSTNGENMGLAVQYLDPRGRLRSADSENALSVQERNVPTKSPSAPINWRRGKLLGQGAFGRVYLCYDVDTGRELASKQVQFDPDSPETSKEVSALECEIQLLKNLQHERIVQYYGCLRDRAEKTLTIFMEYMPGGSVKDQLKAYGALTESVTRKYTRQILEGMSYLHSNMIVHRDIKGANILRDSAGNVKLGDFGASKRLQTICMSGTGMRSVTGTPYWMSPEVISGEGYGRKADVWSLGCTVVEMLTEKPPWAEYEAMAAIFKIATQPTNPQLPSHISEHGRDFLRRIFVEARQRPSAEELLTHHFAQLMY
MEKK2 mut-MEK5: signal of MEK5 binding to mutant human MEKK2 PB1 domain. bead flow cytometry, Alexa488-MEK5 binding to MEKK2 mutant. percent response, % at 10 µM. 290,000 tested, 0.35% active. AID 1530; in the data active = percent response above about 24%, passing the limit was not always enough
MEKK2wt confirm: raises or lowers MEK5 binding to wildtype human MEKK2, retest | bead flow cytometry, Alexa488-MEK5 binding to MEKK2 WT; actives lie on both sides | 5,900 tested, 2.4% active | shares compounds with MEKK3 PB1 HTS | AID 1892 | binding response (% of control), % at 10 µM; in the data active = binding response below about 16% or above about 210%; inactive = in between
MEKK2mut confirm: signal of MEK5 binding to mutant human MEKK2, retest; shares compounds with MEKK3 PB1 HTS; bead flow cytometry, Alexa488-MEK5 binding to MEKK2 mutant; percent response, % at 10 µM; 5,900 tested, 2% active; in the data active = percent response mostly above about 71%, no sharp cut-off; inactive = mostly below about 38%;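 also: higher means compound restores mutant binding toward wildtype level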
MEKK3-MEK5 inh: MEKK3-MEK5 PB1 inhibition, single concentration confirmation | AID 1894 | binding response (% of control), % at 10 µM | shares compounds with MEKK3 PB1 HTS | 5,900 tested, 1.8% active | bead flow cytometry, Alexa488-MEK5 binding to MEKK3; stronger effect = lower value;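 active = binding response below 72% of control, or above a set upper limit, though filed actives all read lower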;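 also: 100% = DMSO only wells and 0% = binding blocked by excess unlabeled MEK5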
* marks the source's active call; other numbers are inactive results; [ ] = remark or other dose. Most compounds without a hit are left out; they make up all but 2.5% or so of the library.

What do the screens show for `COc1ccc2c(c1)nc(CN1CCN(CCO)CC1)n2C`?
UBC13 inh: -2; Rce1 inh: inactive; MEKK2 WT-MEK5: 128; MEKK3 PB1 HTS: 110; MEKK2 mut-MEK5: 32*; MEKK2wt confirm: 105; MEKK2mut confirm: 1; MEKK3-MEK5 inh: 102

How did N=C1CCCN1CC(=O)c1ccc(Br)cc1 do in these assays?
UBC13 inh: -2; Rce1 inh: inactive; MEKK2 WT-MEK5: 108; MEKK3 PB1 HTS: 143*; MEKK2 mut-MEK5: 0; MEKK2wt confirm: 100; MEKK2mut confirm: -3; MEKK3-MEK5 inh: 102

How did Cc1ccc2nc(-c3ccc(NC(=O)CN4CCN(c5ccccn5)CC4)cc3)sc2c1 do in these assays?
UBC13 inh: 1; Rce1 inh: inactive; MEKK2 WT-MEK5: 121; MEKK3 PB1 HTS: 130*; MEKK2 mut-MEK5: 27; MEKK2wt confirm: 96; MEKK2mut confirm: -2; MEKK3-MEK5 inh: 103

What do the screens show for `Cn1c(O)c(N=NC(=O)c2cc(-c3cccs3)nc3ccccc23)c2ccccc21`?
UBC13 inh: -1; Rce1 inh: inactive; MEKK2 WT-MEK5: 100; MEKK3 PB1 HTS: 130*; MEKK2 mut-MEK5: 1; MEKK2wt confirm: 99; MEKK2mut confirm: 0; MEKK3-MEK5 inh: 105

Results for CC1=C(C(=O)OCC(C)C)C(c2ccccc2Cl)NC(=O)N1C (stereo unspecified) ?
UBC13 inh: 9; Rce1 inh: inactive; MEKK2 WT-MEK5: 106; MEKK3 PB1 HTS: 105; MEKK2 mut-MEK5: 12

Results for Cc1ccc(N2CC(C(=O)N/N=C/c3sccc3C)CC2=O)cc1 (stereo unspecified) ?
UBC13 inh: -12; Rce1 inh: inactive; MEKK2 WT-MEK5: 104; MEKK3 PB1 HTS: 135*; MEKK2 mut-MEK5: 0; MEKK2wt confirm: 93; MEKK2mut confirm: -2; MEKK3-MEK5 inh: 100

Results for COCCCNC(=O)CCN1N=C(c2ccccc2)CCC1=O ?
UBC13 inh: -2; Rce1 inh: inactive; MEKK2 WT-MEK5: 107; MEKK3 PB1 HTS: 105; MEKK2 mut-MEK5: 4

What do the screens show for `CNC(=O)c1ccc(-c2sc3nc(N4CCOCC4)c4c(c3c2N)CC(C)(C)OC4)o1`?
UBC13 inh: -6; MEKK2 WT-MEK5: 101; MEKK3 PB1 HTS: 99; MEKK2 mut-MEK5: 1

Results for Cc1cccc2nc(CSc3nc4ccc([N+](=O)[O-])cc4[nH]3)cn12 ?
UBC13 inh: -9; Rce1 inh: inactive; MEKK2 WT-MEK5: 110; MEKK3 PB1 HTS: 151*; MEKK2 mut-MEK5: 0; MEKK2wt confirm: 103; MEKK2mut confirm: 8; MEKK3-MEK5 inh: 103

Results for COCCNC(=O)c1n[nH]c2ccccc12 ?
UBC13 inh: -19; Rce1 inh: inactive; MEKK2 WT-MEK5: 85; MEKK3 PB1 HTS: 70*[inhibitor]; MEKK2 mut-MEK5: -3; MEKK2wt confirm: 105; MEKK2mut confirm: -2; MEKK3-MEK5 inh: 104

What do the screens show for `CC(NC(=O)/C=C/c1ccco1)c1nc2ccccc2n1Cc1ccccc1F` (stereo unspecified)?
UBC13 inh: 4; Rce1 inh: inactive; MEKK2 WT-MEK5: 107; MEKK3 PB1 HTS: 135*; MEKK2 mut-MEK5: 1; MEKK2wt confirm: 76; MEKK2mut confirm: -10; MEKK3-MEK5 inh: 76

How did COc1ccccc1N1C(=O)Cc2ccccc2C1=O do in these assays?
UBC13 inh: -5; Rce1 inh: inactive; MEKK2 WT-MEK5: 99; MEKK3 PB1 HTS: 100; MEKK2 mut-MEK5: -2

Results for O=[N+]([O-])c1cc(C(F)(F)F)cc([N+](=O)[O-])c1NCc1cccnc1 ?
UBC13 inh: -6; Rce1 inh: inactive; MEKK2 WT-MEK5: 95; MEKK3 PB1 HTS: 99; MEKK2 mut-MEK5: 8

What do the screens show for `COc1ccc(C(=O)NCc2n[nH]c(=S)n2-c2ccccc2)cc1OC`?
UBC13 inh: 8; Rce1 inh: inactive; MEKK2 WT-MEK5: -5.0*[inhibitor]; MEKK3 PB1 HTS: -1.0*[inhibitor]; MEKK2 mut-MEK5: -40; MEKK2wt confirm: 110; MEKK2mut confirm: 11; MEKK3-MEK5 inh: 107

How did Cc1ccc(CNC(=O)Cn2ccc3ccccc3c2=O)o1 do in these assays?
UBC13 inh: 8; Rce1 inh: inactive; MEKK2 WT-MEK5: -3.0*[inhibitor]; MEKK3 PB1 HTS: 0.0*[inhibitor]; MEKK2 mut-MEK5: -11; MEKK2wt confirm: 98; MEKK2mut confirm: 9; MEKK3-MEK5 inh: 102

What do the screens show for `Cn1nnnc1SCC(=O)N1CCCc2ccccc21`?
UBC13 inh: 6; Rce1 inh: inactive; MEKK2 WT-MEK5: 107; MEKK3 PB1 HTS: 98; MEKK2 mut-MEK5: 3

What do the screens show for `COc1ccc(S(=O)(=O)N2CCCN(CC(=O)Nc3ccc4c(c3)OCO4)CC2)cc1`?
UBC13 inh: 8

Results for Cc1cc(NC(=O)CCC(=O)N(c2ccccc2)C(C(=O)NC2CCCC2)c2ccccc2)no1 (stereo unspecified) ?
UBC13 inh: -8; Rce1 inh: inactive; MEKK2 WT-MEK5: 101; MEKK3 PB1 HTS: 113; MEKK2 mut-MEK5: 27*; MEKK2wt confirm: 100; MEKK2mut confirm: 1; MEKK3-MEK5 inh: 104

How did CC(=O)c1sc(NC(=O)CCS(=O)(=O)c2ccc(Cl)cc2)nc1C do in these assays?
UBC13 inh: 0; Rce1 inh: inactive

What do the screens show for `NS(=O)(=O)c1cccc(NC(=O)CN2CCc3ccccc32)c1`?
UBC13 inh: -12; Rce1 inh: inactive; MEKK2 WT-MEK5: 21*[inhibitor]; MEKK3 PB1 HTS: 98; MEKK2 mut-MEK5: 18; MEKK2wt confirm: 84; MEKK2mut confirm: -18; MEKK3-MEK5 inh: 90

How did NS(=O)(=O)c1ccc(CCNC(=O)Cc2ccc(Cl)cc2)cc1 do in these assays?
UBC13 inh: -5; Rce1 inh: inactive; MEKK2 WT-MEK5: 96; MEKK3 PB1 HTS: 90; MEKK2 mut-MEK5: -4

What do the screens show for `CCOC(=O)N1CCN(C(=O)c2cccc(N3C(=O)NC4CC3(C)Oc3ccc(Cl)cc34)c2)CC1` (stereo unspecified)?
UBC13 inh: -4; Rce1 inh: inactive; MEKK2 WT-MEK5: 98; MEKK3 PB1 HTS: 100; MEKK2 mut-MEK5: -1

Source: PubChem BioAssay
